This is a sample that favours compounds with a hit; in the whole collection about 2.7% have one here.
Nrf2 activator = Nrf2 pathway activation | AREc32 ARE-luciferase reporter (MCF7-derived line), luminescence, 24 h | Potency, µM (highest dose often 46.1 µM), for inactives: top-dose activation, hits mostly activators | hit rate 0.31% among 410,000; note: potency is the fitted concentration of half-maximal effect; % of control where 0% means no effect; nearly all actives have a fitted effect of over 65% in size
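Quantitative high-throughput format: AREc32 reporter cells, 1000 per well, received compound by pin transfer and were incubated 24 hr at 37 deg C, 5% CO2, before Steady-Glo luminescence detection.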
ERG-DNA inh = ERG Ets/DNA interaction inhibition | fluorescence polarization, His-ERG Ets domain / labelled DNA | Potency, µM (highest dose often 76.9 µM), inactives show at the top dose FP activity, negative = inhibition, most hits filed as inhibitors | hit rate 0.028% among 370,000 | AID 624246; active = well fitted inhibition curve with a large enough effect in the polarisation, with a control signal flat; inconclusive = small, poorly fitted or top-dose-only effect, or effect the other way, or a change in a side signal; inactive = no such curve, though single readings can be large or run the other way; the % refers to the polarisation;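 note: polarization taken with two DNA probes labelled with fluorescein and Texas red; potency is the fitted concentration of half-maximal effect; % of control where 0% means no effect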
Target sequence (P11308 whole entry, looked up, the tested form may be a part): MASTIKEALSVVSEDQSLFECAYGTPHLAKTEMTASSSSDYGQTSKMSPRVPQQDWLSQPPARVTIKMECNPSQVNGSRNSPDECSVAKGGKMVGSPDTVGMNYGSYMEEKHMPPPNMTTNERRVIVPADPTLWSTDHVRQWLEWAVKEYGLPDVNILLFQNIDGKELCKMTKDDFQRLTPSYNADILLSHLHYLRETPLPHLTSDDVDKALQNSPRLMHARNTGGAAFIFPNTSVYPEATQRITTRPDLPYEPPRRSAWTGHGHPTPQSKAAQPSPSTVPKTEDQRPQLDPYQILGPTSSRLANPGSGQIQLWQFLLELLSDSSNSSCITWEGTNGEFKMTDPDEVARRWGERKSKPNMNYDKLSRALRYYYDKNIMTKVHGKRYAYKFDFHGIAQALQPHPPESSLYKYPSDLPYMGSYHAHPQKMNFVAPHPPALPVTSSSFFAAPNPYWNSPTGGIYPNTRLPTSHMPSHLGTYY
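His-tagged ERG Ets domain (1 uM in the protein solution; 300mM KCl, 50mM Tris-HCl, 1mM EDTA, 1mM DTT, pH 7.5) received compound, then a probe mix of 5 nM fluorescein-DNA and 100nM Texas-615-DNA. Fluorescence polarization was read for both dyes.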
Nrf2 block = Nrf2 pathway inhibition; Potency, µM (titrated, usually from 46 µM), without a hit: at the top dose activity change, negative = inhibition, hits mostly inhibitors; AID 504444; A549 ARE-Fluc reporter, luciferase luminescence, 18-24 h; hit rate 2.1% among 360,000; note: potency is the fitted concentration of half-maximal effect; % is set by controls: 0 for no effect and ±100 for the full control effect; nearly all actives have a fitted effect of over 60% in size
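Quantitative HTS in A549 cells stably bearing an antioxidant response element-firefly luciferase construct. Inhibition of Nrf2-driven transcription was scored by luminescence after 18-24 h of compound exposure at 37 °C.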
A549 tox = A549 cytotoxicity, counter-screen for Nrf2 inhibitors; Potency, µM (top dose mostly 46 µM), for the others: at the highest dose activity change, negative = cytotoxicity, hits mostly inhibitors; hit rate 0.16% among 390,000; A549 ARE-Fluc cells, CellTiter-Fluor viability, 18-24 h; note: potency is the fitted concentration of half-maximal effect; % is set by controls: 0 for no effect and ±100 for the full control effect
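Cytotoxicity counterscreen: CellTiter-Fluor fluorescence was measured in A549 ARE_Fluc cells after 18-24 h of compound exposure in a concentration series. The subsequent BugLite luminescent read reports ARE-luciferase activity.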
LDHA inh = blocks human lactate dehydrogenase A. P00338. purified LDHA, NADH/diaphorase-resazurin fluorescence; stronger effect = lower value. activity change, % (values are at about 110 or 230 µM). hit rate 0.15% among 480,000; in the data active = activity change below about -30%; inconclusive = mostly about -25% to -30%;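 note: plate controls were DMSO wells for no effect and wells without enzyme for full effect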
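Resorufin fluorescence (ex540/em590), read at 0 and 20 min after diaphorase/resazurin addition, reports the NADH left after a 5 min room-temperature reaction of 2 nM human LDH5 with 0.06 mM NADH and 0.2 mM pyruvate.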
ALOX12 inh = ALOX12 (human) lipoxygenase inhibition | Potency, µM (titrated, usually from 108 µM), for inactives: at the top dose activity change, negative = inhibition, hits mostly inhibitors | P18054 | purified 12hLO, xylenol orange hydroperoxide absorbance | AID 1671190 | hit rate 1.1% among 580,000; note: potency is the fitted concentration of half-maximal effect; % is set by controls: 0 for no effect and ±100 for the full control effect
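Purified human 12hLO (150 nM final) in 25 mM Hepes, 0.01% Triton X-100, pH 7.0 was preincubated 15 min at room temperature with compound. Then 40 uM arachidonic acid was added, 30 min. Hydroperoxide was read by Fe-XO absorbance ratio 573/405 nm.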
Starred values were filed as active, the others as inactive; ? = inconclusive; / = no result given; [ ] = remark or other dose. Unless noted, calls come from the whole dose curve; as a rule, active = well fitted curve in the direction sought with a large enough effect; inconclusive = small, poorly fitted or top-dose-only effect, or another doubt; inactive = no such curve, though single readings can be large; an effect the other way counts as inactive or inconclusive.

SMILES	Nrf2 activator	ERG-DNA inh	Nrf2 block	A549 tox	LDHA inh	ALOX12 inh
CC1(C)Cc2c(c(N3CCOCC3)nc3sc4c(NCc5ccco5)nnnc4c23)CS1	5%	-5%	?	-11%	0	5%
O=C(NNC(=O)c1cc2cc3ccccc3nc2s1)c1cccc(Cl)c1	-1%	-2%	/	-28%	-51*	0%
c1cc(-c2cc3cc4c(cc3cn2)OCO4)cs1	?	-15%	?	10%	0	-8%
COc1ccc(C(=O)Nc2nnc(-c3ccc(F)cc3)s2)c(OC)c1	0%	1%	16µM*	-1%	-2	17%
N=C1C=CC(=C(c2ccc(N)cc2)c2ccc(N)cc2)C=C1	10%	/	7.3µM*	9.2µM*	4	-21%
Fc1ccc2cc(-c3ccsc3)ncc2c1	8.9µM*	5%	?	1%	-10	0%
O=C(CSc1nnc(Cc2ccccc2)n1Cc1ccco1)NC12CC3CC(CC(C3)C1)C2	2%	6%	26µM*	-15%[1.84 µM]	0	13%
C=CCn1cccc(C(=O)Nc2ccc(Cl)cc2)c1=O	9%	9%	?	-1%	0	4%
CC(C)CCNC(=S)NCc1ccco1	/	/	/	/	6	32µM*
Cc1cccc(N2CCN(C(=O)CS(=O)(=O)Cc3nc(-c4ccccc4F)oc3C)CC2C)c1 (stereo not drawn)	0%	15%	16µM*	-9%	1	25%
COC(=O)c1ccc(NN=Nc2ccc(C)cc2)cc1	4%	4%	?	-17%	25	18µM*
CC(C)(C)C(=O)/C=C/c1ccc([N+](=O)[O-])cc1	/	/	/	/	-1	?
Cc1cc(N2CCN(S(=O)(=O)c3ccc(Cl)cc3C(F)(F)F)CC2)nc(C(C)C)n1	/	/	/	/	14	-13%
Cc1ccc(-c2[nH]c3ccccc3c2C)cc1	/	/	/	/	1	?
O=c1c(-c2nnc(SCc3ccc(Cl)cc3)o2)cccn1Cc1ccccc1	0%	-1%	21µM*	?	-6	-17%
Cc1cc(/C=C2\SC(=S)NC2=O)c(C)n1-c1ccccc1	6%	50%	?	?	-5	?
S=c1[nH]nc(-c2ccccc2)n1/N=C/C=C/c1ccco1	?	4%	-7%	-2%	-2	40µM*
O=C(c1ccc(Cl)cc1Cl)N(CCS(=O)(=O)N1CCCC1)Cc1ccncc1	/	/	/	/	7	?
Cc1cc(C)c2nc(NNC(=O)c3ccc(S(=O)(=O)N4CC(C)CC(C)C4)cc3)sc2c1 (stereo not drawn)	4%	-13%	?	-11%	-5	6.3µM*
O=C1C(=Cc2cccc(Cl)c2)Cc2ccccc21	10µM*	/	/	/	-1	-3%
O=c1c2cc(Cl)ccc2ncn1Cc1nc(-c2ccccc2)no1	/	/	/	/	3	?
COc1ccc(S(=O)(=O)N2CCN(CCNC(=O)COc3ccc(C(C)C)cc3)CC2)cc1	/	/	/	/	13	35µM*
Cc1cc(O)c2c(c1O)C(=O)C(O)=C(O)C2=O	/	/	/	/	/	28µM*
Cc1ccc(O)c(N=Cc2sc3ccccc3c2Cl)c1	?	1%	2%	-5%	7	-25%
Cc1ccccc1C(=O)N1CCC(c2nn(-c3ccc(Cl)cc3)c(=O)[nH]2)CC1	/	/	/	/	/	45µM*
COc1cc(OC)cc(C2Nc3ccccc3C(=O)N2C2CC2)c1 (stereo not drawn)	/	/	/	/	5	-11%
CCc1ccc(N2CC(c3nc4ccccc4n3CC(=O)N3CCC(C)CC3)CC2=O)cc1 (stereo not drawn)	/	/	/	/	3	9%
CCCOc1ccc(/C=C/C(=O)Nc2ccc([N+](=O)[O-])cc2)cc1	3%	8%	23µM*	-20%	-13	0%
O=C(Nc1ccccc1C(=O)Nc1nnc(C(F)(F)F)s1)c1ccccc1	0%	8%	?	13µM*	-4	13%
COc1ccc(CCn2c(SCCC(C)C)nc3c2c(=O)n(C)c(=O)n3C)cc1	/	/	/	/	11	?

High-throughput results from PubChem BioAssay.
